Six sequences from PMC11006913 can be followed below.

Assay in all cases: PBM; 200 nM protein, PBS
What all share (conditions): dsDNA, one strand shown

For test [1], the target named is T1, VENTX (Homo sapiens, UniProt O95231 78-163, R121Q).
T1 sequence: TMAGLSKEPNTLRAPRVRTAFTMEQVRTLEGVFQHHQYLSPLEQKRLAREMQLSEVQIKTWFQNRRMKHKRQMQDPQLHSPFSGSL

The target of test [2] is T2, VENTX (Homo sapiens, UniProt O95231 78-163).
T2 sequence: T1 sequence with Q44R

Test [3] addresses HOXC9 (Homo sapiens, UniProt P31274 178-260, K195R).
In test [4] the target is T3, VENTX (Homo sapiens, UniProt O95231 78-163, Y115F).
T3 sequence: T1 sequence with Y38F, Q44R

Test [5] concerns the target HOXC9 (Homo sapiens, UniProt P31274 178-260).
Test [6] addresses HOXC9 (Homo sapiens, UniProt P31274 178-260, R193K).
The target of test [7] is HOXC9 (Homo sapiens, UniProt P31274 178-260, R222W).
Test [8] has as its target HOXA4 (Homo sapiens, UniProt Q00056 201-287, W262R).
For test [9], the target named is PRRX1 (Homo sapiens, UniProt P54821 80-166, F113S).
Test [10] has as its target HOXA4 (Homo sapiens, UniProt Q00056 201-287, R217L).
For test [11], the target named is HOXA4 (Homo sapiens, UniProt Q00056 201-287).
Test [12] has as its target HOXA4 (Homo sapiens, UniProt Q00056 201-287, W262F).
Test [13] has as its target PRRX1 (Homo sapiens, UniProt P54821 80-166).
In test [14] the target is HOXB6 (Homo sapiens, UniProt P17509 132-218, K202E).
The target of test [15] is VAX1 (Homo sapiens, UniProt Q5SQQ9 86-172).
The target in test [16] is VAX1 (Homo sapiens, UniProt Q5SQQ9 86-172, T142I).
Test [17] has as its target VAX1 (Homo sapiens, UniProt Q5SQQ9 86-172, K157R).
The target in test [18] is HOXB6 (Homo sapiens, UniProt P17509 132-218).
The target in test [19] is ALX4 (Homo sapiens, UniProt Q9H161 200-286).
The target of test [20] is ALX4 (Homo sapiens, UniProt Q9H161 200-286, Q225E).
Test [21] concerns the target T4, NKX2-6 (Homo sapiens, UniProt A6NCS4 118-204).
T4 sequence: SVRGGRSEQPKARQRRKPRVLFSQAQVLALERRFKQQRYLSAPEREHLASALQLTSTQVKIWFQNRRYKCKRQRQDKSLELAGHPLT

The target in test [22] is T5, NKX2-6 (Homo sapiens, UniProt A6NCS4 118-204, F151L).
T5 sequence: T4 sequence with F34L

Positions count from the first letter of the chain named.

Chain of HOXC9 (Homo sapiens, UniProt P31274 178-260, R193K) (P31274 178-260 R193K): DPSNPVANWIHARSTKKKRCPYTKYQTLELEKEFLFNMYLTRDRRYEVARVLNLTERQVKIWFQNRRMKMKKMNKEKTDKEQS
Chain of HOXC9 (Homo sapiens, UniProt P31274 178-260, R222W) (P31274 178-260 R222W): as the sequence (P31274 178-260 R193K) above, with K16R, R45W counted along it
Chain of HOXC9 (Homo sapiens, UniProt P31274 178-260) (P31274 178-260): as the sequence (P31274 178-260 R193K) above, with K16R counted along it
Chain of HOXC9 (Homo sapiens, UniProt P31274 178-260, K195R) (P31274 178-260 K195R): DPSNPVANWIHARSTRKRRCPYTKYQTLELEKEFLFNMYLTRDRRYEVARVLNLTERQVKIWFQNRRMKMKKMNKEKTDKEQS
Chain of HOXA4 (Homo sapiens, UniProt Q00056 201-287, R217L) (Q00056 201-287 R217L): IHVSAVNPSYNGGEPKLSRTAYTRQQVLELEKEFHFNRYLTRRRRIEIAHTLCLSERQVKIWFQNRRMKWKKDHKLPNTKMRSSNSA
Chain of HOXA4 (Homo sapiens, UniProt Q00056 201-287, W262F) (Q00056 201-287 W262F): as the sequence (Q00056 201-287 R217L) above, with L17R, W62F counted along it
Chain of HOXA4 (Homo sapiens, UniProt Q00056 201-287) (Q00056 201-287): as the sequence (Q00056 201-287 R217L) above, with L17R counted along it
Chain of HOXA4 (Homo sapiens, UniProt Q00056 201-287, W262R) (Q00056 201-287 W262R): as the sequence (Q00056 201-287 R217L) above, with L17R, W62R counted along it
Chain of VAX1 (Homo sapiens, UniProt Q5SQQ9 86-172, K157R) (Q5SQQ9 86-172 K157R): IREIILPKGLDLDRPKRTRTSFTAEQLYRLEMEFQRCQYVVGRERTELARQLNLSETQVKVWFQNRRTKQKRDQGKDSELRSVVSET
Chain of PRRX1 (Homo sapiens, UniProt P54821 80-166, F113S) (P54821 80-166 F113S): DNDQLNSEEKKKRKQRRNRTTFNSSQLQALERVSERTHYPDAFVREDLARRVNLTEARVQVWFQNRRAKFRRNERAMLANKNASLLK
Chain of VAX1 (Homo sapiens, UniProt Q5SQQ9 86-172, T142I) (Q5SQQ9 86-172 T142I): as the sequence (Q5SQQ9 86-172 K157R) above, with T57I, R72K counted along it
Chain of VAX1 (Homo sapiens, UniProt Q5SQQ9 86-172) (Q5SQQ9 86-172): as the sequence (Q5SQQ9 86-172 K157R) above, with R72K counted along it
Chain of HOXB6 (Homo sapiens, UniProt P17509 132-218) (P17509 132-218): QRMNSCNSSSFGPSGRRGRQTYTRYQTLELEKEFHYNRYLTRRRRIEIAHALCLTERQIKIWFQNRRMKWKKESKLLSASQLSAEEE
Chain of PRRX1 (Homo sapiens, UniProt P54821 80-166) (P54821 80-166): as the sequence (P54821 80-166 F113S) above, with S34F counted along it
Chain of ALX4 (Homo sapiens, UniProt Q9H161 200-286, Q225E) (Q9H161 200-286 Q225E): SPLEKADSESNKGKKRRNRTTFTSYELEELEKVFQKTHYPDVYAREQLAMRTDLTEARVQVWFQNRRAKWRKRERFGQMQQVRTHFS
Chain of ALX4 (Homo sapiens, UniProt Q9H161 200-286) (Q9H161 200-286): as the sequence (Q9H161 200-286 Q225E) above, with E26Q counted along it
Chain of HOXB6 (Homo sapiens, UniProt P17509 132-218, K202E) (P17509 132-218 K202E): as the sequence (P17509 132-218) above, with K71E counted along it

With AAGTAAAC, the binding signal in the test with VENTX [1] was 9.37 upbm affinity estimate (log intensity, higher = more binding, comparable within an allelic series); with VENTX [2] it was 9.73 upbm affinity estimate (log intensity, higher = more binding, comparable within an allelic series).
As to GGCACCAC, the binding signal with VENTX [1] is 8.11 upbm affinity estimate (log intensity, higher = more binding, comparable within an allelic series); with HOXC9 [3], 9.65 upbm affinity estimate (log intensity, higher = more binding, comparable within an allelic series); in the test with VENTX [2], 8.1 upbm affinity estimate (log intensity, higher = more binding, comparable within an allelic series); with VENTX [4] it was 8.09 upbm affinity estimate (log intensity, higher = more binding, comparable within an allelic series); in the test with HOXC9 [5] it was 9.66 upbm affinity estimate (log intensity, higher = more binding, comparable within an allelic series); in the test with HOXC9 [6], 9.65 upbm affinity estimate (log intensity, higher = more binding, comparable within an allelic series). In addition, the binding signal in the test with HOXC9 [7] is 9.76 upbm affinity estimate (log intensity, higher = more binding, comparable within an allelic series).
Regarding CCCTTCCG, the binding signal in the test with VENTX [1] is 8.08 upbm affinity estimate (log intensity, higher = more binding, comparable within an allelic series); with HOXA4 [8] it was 9.79 upbm affinity estimate (log intensity, higher = more binding, comparable within an allelic series); in the test with VENTX [2] it was 8.37 upbm affinity estimate (log intensity, higher = more binding, comparable within an allelic series); in the test with PRRX1 [9], 9.35 upbm affinity estimate (log intensity, higher = more binding, comparable within an allelic series); in the test with VENTX [4] it was 8.15 upbm affinity estimate (log intensity, higher = more binding, comparable within an allelic series); with HOXA4 [10], 9.96 upbm affinity estimate (log intensity, higher = more binding, comparable within an allelic series). Besides, the binding signal in the test with HOXA4 [11] was 10 upbm affinity estimate (log intensity, higher = more binding, comparable within an allelic series); in the test with HOXA4 [12], 10 upbm affinity estimate (log intensity, higher = more binding, comparable within an allelic series); with PRRX1 [13], 9.49 upbm affinity estimate (log intensity, higher = more binding, comparable within an allelic series).
Regarding GGGGTACC, the binding signal with VENTX [1] was 8.08 upbm affinity estimate (log intensity, higher = more binding, comparable within an allelic series); with HOXC9 [3], 9.78 upbm affinity estimate (log intensity, higher = more binding, comparable within an allelic series); in the test with VENTX [2], 8.11 upbm affinity estimate (log intensity, higher = more binding, comparable within an allelic series); in the test with VENTX [4], 7.99 upbm affinity estimate (log intensity, higher = more binding, comparable within an allelic series); with HOXB6 [14] it was 9.07 upbm affinity estimate (log intensity, higher = more binding, comparable within an allelic series); in the test with HOXC9 [5] it was 9.67 upbm affinity estimate (log intensity, higher = more binding, comparable within an allelic series). Further, the binding signal is 9.47 upbm affinity estimate (log intensity, higher = more binding, comparable within an allelic series) with HOXC9 [6]; 7.1 upbm affinity estimate (log intensity, higher = more binding, comparable within an allelic series) with VAX1 [15]; 9.69 upbm affinity estimate (log intensity, higher = more binding, comparable within an allelic series) in the test with HOXC9 [7]; 7.26 upbm affinity estimate (log intensity, higher = more binding, comparable within an allelic series) in the test with VAX1 [16]; 7.1 upbm affinity estimate (log intensity, higher = more binding, comparable within an allelic series) in the test with VAX1 [17]; 9.04 upbm affinity estimate (log intensity, higher = more binding, comparable within an allelic series) with HOXB6 [18].
Take CGGAGGGA: the binding signal with VENTX [1] was 8.11 upbm affinity estimate (log intensity, higher = more binding, comparable within an allelic series); with HOXA4 [8], 9.84 upbm affinity estimate (log intensity, higher = more binding, comparable within an allelic series); with HOXC9 [3], 9.42 upbm affinity estimate (log intensity, higher = more binding, comparable within an allelic series); with VENTX [2] it was 7.97 upbm affinity estimate (log intensity, higher = more binding, comparable within an allelic series); in the test with ALX4 [19] it was 7.87 upbm affinity estimate (log intensity, higher = more binding, comparable within an allelic series); in the test with VENTX [4] it was 8.17 upbm affinity estimate (log intensity, higher = more binding, comparable within an allelic series). Also, the binding signal with ALX4 [20] was 8.03 upbm affinity estimate (log intensity, higher = more binding, comparable within an allelic series); with HOXA4 [10] it was 9.72 upbm affinity estimate (log intensity, higher = more binding, comparable within an allelic series); with HOXC9 [5], 9.45 upbm affinity estimate (log intensity, higher = more binding, comparable within an allelic series); with NKX2-6 [21], 9.02 upbm affinity estimate (log intensity, higher = more binding, comparable within an allelic series); in the test with HOXC9 [6], 9.42 upbm affinity estimate (log intensity, higher = more binding, comparable within an allelic series); in the test with HOXA4 [11], 9.76 upbm affinity estimate (log intensity, higher = more binding, comparable within an allelic series). The binding signal was 9.3 upbm affinity estimate (log intensity, higher = more binding, comparable within an allelic series) in the test with NKX2-6 [22]; 9.69 upbm affinity estimate (log intensity, higher = more binding, comparable within an allelic series) with HOXC9 [7]; 9.79 upbm affinity estimate (log intensity, higher = more binding, comparable within an allelic series) with HOXA4 [12].
In the case of ACCATTAG, in the test with VENTX [1], the binding signal was 11.7 upbm affinity estimate (log intensity, higher = more binding, comparable within an allelic series).
